# From PubChem BioAssay
# Only some compounds are listed: those with a hit (about 18% of all), similar ones and a draw of the others.
# TDP1 cell noCPT – qHTS for Inhibitors of human tyrosyl-DNA phosphodiesterase 1 (TDP1): qHTS in cells in absence of CPT; 420,000 tested, 15% active; AID 686978, 2013; DT40 Tdp1-/- hTDP1 cells, no CPT, ATP luminescence, 48 h; Potency, µM (top dose mostly 46.2 µM), without a hit: at the top dose activity change, negative = growth inhibition, hits mostly inhibitors; also: potency is read from the fitted curve at half-maximal effect; % is scaled to controls: 0 for no effect and ±100 for the full control effect; nearly all actives have a fitted effect of over 55% in size
#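 Growth kinetics read by CellTiter-Glo luminescence after ≥48 hr at 37 °C. Cells: DT40 Tdp1-/- stably carrying human TDP1, 400 per well, compound exposure in the absence of CPT (DMSO vehicle).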
# HepG2 viability – HepG2 cytotoxicity, counter-screen for TGF-b inhibitors | HepG2 CAGA-GFP viability, ATP luminescence, 18 h | Potency, µM (doses to about 46.1 µM), inactives show top-dose activity change, negative = cytotoxicity, actives largely listed as cytotoxic | 410,000 tested, 0.76% active | AID 588856; also: potency is read from the fitted curve at half-maximal effect
#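 HepG2 CAGA-GFP cells (1000/well, DMEM with 1% FBS) received compound, then TGF-beta at 500 pg/mL final, and were incubated 18 hours at 37 degrees C. Viability was read by CellTiter-Glo luminescence. Media-only wells were set as complete cell-killing and DMSO as no toxicity.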
# TGFb SMAD3 inh – blocks TGF-b signaling. Potency, µM (top dose mostly 46.1 µM), for the others: at the highest dose activity, negative = inhibition, hits mostly inhibitors. HepG2 CAGA-GFP TGF-b/SMAD3 reporter, GFP fluorescence, 18 h; TGF-beta stimulated, 500 pg/mL final. 410,000 tested, 1.2% active. AID 588855; also: potency is read from the fitted curve at half-maximal effect; % is scaled to controls: 0 for no effect and ±100 for the full control effect; nearly all actives have a fitted effect of over 65% in size
#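 Cell-based qHTS in HEPG2 carrying a CAGA-GFP Smad reporter; compounds added before 500 pg/mL final TGF-beta, 18 h incubation at 37 degrees C, GFP fluorescence quantified per cell by imaging cytometry.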
# IL-1B inflam inh – blocks inflammasome-driven IL-1 beta release; THP-1 LPS/ATP IL-1B secretion, AlphaLISA, 16 h; active compounds read low; activity change, % at 57.5 µM; 360,000 tested, 4.7% active; in the data active = activity change below about -50%; inconclusive = mostly about -30% to -49%; also: % is scaled to controls: 0 for no effect and ±100 for the full control effect
#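 Secreted IL-1B measured by AlphaLISA bead assay after 16 h compound exposure of THP-1 cells; compounds (final up to 57.5 uM) added 1 h before LPS (250 ng/mL) and ATP (1.25 mM) stimulation; lower signal means less secretion.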
# TDP1 block – TDP1 (human) enzyme inhibition; AID 485290; recombinant TDP1, AlphaScreen DNA substrate cleavage; Potency, µM (titrated, usually from 130 µM), inactives show at the highest dose activity change, negative = inhibition, actives largely listed as inhibitors; Q9NUW8; 350,000 tested, 0.28% active; also: potency is read from the fitted curve at half-maximal effect; % is scaled to controls: 0 for no effect and ±100 for the full control effect; nearly all actives have a fitted effect of over 40% in size
# Target sequence (Q9NUW8 whole entry, looked up): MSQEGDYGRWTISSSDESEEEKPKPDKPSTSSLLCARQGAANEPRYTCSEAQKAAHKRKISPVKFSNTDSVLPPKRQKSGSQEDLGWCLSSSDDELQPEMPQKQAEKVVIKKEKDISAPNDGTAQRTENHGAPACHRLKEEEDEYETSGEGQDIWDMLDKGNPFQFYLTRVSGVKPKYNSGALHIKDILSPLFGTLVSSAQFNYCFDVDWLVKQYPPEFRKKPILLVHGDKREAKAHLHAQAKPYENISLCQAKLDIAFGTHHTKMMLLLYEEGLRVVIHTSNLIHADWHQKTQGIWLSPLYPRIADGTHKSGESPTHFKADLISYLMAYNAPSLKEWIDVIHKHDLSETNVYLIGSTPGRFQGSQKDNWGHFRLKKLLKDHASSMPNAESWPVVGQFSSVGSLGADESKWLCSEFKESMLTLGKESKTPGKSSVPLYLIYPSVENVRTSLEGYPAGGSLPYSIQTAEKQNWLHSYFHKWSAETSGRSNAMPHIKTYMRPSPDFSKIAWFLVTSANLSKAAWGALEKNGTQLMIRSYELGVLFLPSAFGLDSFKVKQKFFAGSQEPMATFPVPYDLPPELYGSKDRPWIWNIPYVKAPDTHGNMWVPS
#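 Enzyme-compound mixtures sat 15 min at room temperature, followed by a 5 min reaction with 15 nM final substrate and 10 min with AlphaScreen beads. Recombinant human Tdp1 was used at 1 nM final.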
# TDP1 cell CPT – growth inhibition of DT40 Tdp1-/-;hTDP1 cells with camptothecin (screen for TDP1 inhibitors); chicken DT40 Tdp1-/-;hTDP1 cells + 20 nM CPT, ATP luminescence, 48 h; Potency, µM (series often up to 46.2 µM), for inactives: top-dose activity change, negative = growth inhibition, hits mostly inhibitors; 420,000 tested, 12% active; AID 686979; also: potency is read from the fitted curve at half-maximal effect; % is scaled to controls: 0 for no effect and ±100 for the full control effect; nearly all actives have a fitted effect of over 55% in size
#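 Chicken DT40 Tdp1-/- cells complemented with human TDP1, 400 cells/well, exposed to compounds plus 20 nM camptothecin for at least 48 h at 37 C; viability read as ATP content by CellTiter-Glo luminescence.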
# Numbers without * were called inactive; i = inactive; ? = inconclusive; . = no result given; [ ] = dose if it differs, or a comment. Unless noted, calls follow the shape of the dose curve; as a rule, active = well fitted curve in the direction sought with a large enough effect; inconclusive = small, poorly fitted or top-dose-only effect, or another doubt; inactive = no such curve, though single readings can be large; an effect the other way counts as inactive or inconclusive.
SMILES,TDP1 cell noCPT,HepG2 viability,TGFb SMAD3 inh,IL-1B inflam inh,TDP1 block,TDP1 cell CPT
COCCn1c(SCC(=O)NCC2CCCO2)nc2c([nH]c3ccccc32)c1=O (stereo not given),-10%,0%,-19%,i,4%,-6%
COc1ccc(N2CCN(C(=O)CSCc3ccc(C)cc3)CC2)cc1,18µM*,-42%,?,.,3%,21µM*
COc1ccccc1NC(=O)Cc1nnc(SCC(=O)c2ccc(F)cc2)n1C,-22%,1%,17%,10,6%[0.0935 µM],-2%
COc1ccccc1CN1CCOc2ccc(C(C)(O)CN(C)C)cc2C1 (stereo not given),2%,.,.,.,.,0%
O=C(Nc1ccc2c(c1)CCC2)c1ccc(F)cc1,6%,-32%,0%,-17,-1%,8%
Cc1cccc(N2CCN(C(=O)c3ccc4c(c3)c(C)c(C)n4C)CC2)c1C,?,19%,0%,.,5%,-20%
COc1ccc(-c2noc(CCC(=O)NCCN3CCN(c4ccccc4F)CC3)n2)cc1,15µM*,-8%,0%,-10,-5%,16µM*
CCC(C)Sc1ccc([C@H]2N[C@@](Cc3ccccc3)(C(=O)OC)[C@H]3C(=O)N(CC)C(=O)[C@@H]23)cc1 (stereo not given in full),21µM*,-8%,?,-24,.,?
COc1ccc(CNC(=O)C2CCN(S(=O)(=O)c3cccc4nonc34)CC2)cc1,0%,-7%,5%,8,-6%,4%
CCC1=C(c2ccc(C)cc2)S(=O)(=O)N=C1N1CCC(C(=O)NCCCN2CCCCC2)CC1,2%,-15%,0%,-5,8%,10%
CCOC(=O)N1CCN(C(=O)c2ccc3c(c2)N(Cc2ccccc2)CCS3)CC1,26µM*,3%,-3%,7,.,?
CNC(=S)N(Cc1cccs1)Cc1cc2ccc(OC)cc2[nH]c1=O,18µM*,-9%,-10%,-10,5%,?
O=Cc1cn(CC(=O)Nc2ccc(F)cc2)c2ccccc12,9.2µM*,-31%,?,32,6%,?
Cc1cccc(C(=O)NCCCNC(=O)c2ccco2)c1,-15%,4%,-1%,39,-19%[0.0935 µM],5%
CC(C)OC(=O)c1cccc(NC(=O)c2ccccc2)c1,13µM*,-31%,3%,-3,-2%,13µM*
Cc1ccccc1C1(O)c2ccccc2-c2ccccc21,15µM*,-37%,-22%,16,.,23µM*
O=C(/C=C/c1ccc2c(c1)OCO2)NCCSCc1cccc(Cl)c1,-19%,12%,?,-7,5%,-20%
CCC(CC)C(=O)Nc1c(C(=O)N2CCN(c3ccccc3F)CC2)oc2ccccc12,10µM*,-16%,-28%,.,6%,15µM*
Cc1ccc(N2CCN(C(=O)c3cnn(-c4ccc(F)cc4F)c3C3CCN(C(=O)OC(C)(C)C)CC3)CC2)c(C)c1,23µM*,-6%,-7%,.,4%,16µM*
CC(=O)NC(c1ccc(F)c(F)c1)c1nc(-c2ccc(C)c(C)c2)cs1 (stereo not given),?,-10%,-5%,-25,.,?
COc1cc(CN2CCOc3ccc(C(O)c4cccnc4)cc3C2)cc(OC)c1 (stereo not given),-17%,.,.,.,.,19%[9.04 µM]
COc1ccccc1N1CCN(CC(=O)Nc2c(C)n[nH]c2C)CC1,-1%,-4%,18%,9,0%,-8%
CCn1c(=O)c2cc(C(=O)Nc3ccc(OC)cc3OC)sc2c2ccccc21,-5%,-4%,12%,-4,.,-13%
Cc1cc(C(=O)Cn2nc(C(=O)O)c3ccccc3c2=O)c(C)n1CC(F)(F)F,-4%,-16%,8%,-2,-3%,-10%
CCOc1ccc(S(=O)(=O)N2CCCC(C(=O)N3CCOCC3)C2)cc1 (stereo not given),-25%,-2%,-1%,16,7%,0%
SMILES,TDP1 cell noCPT,HepG2 viability,TGFb SMAD3 inh,IL-1B inflam inh,TDP1 block,TDP1 cell CPT
O=c1c(S(=O)(=O)c2cccc(Cl)c2)cn(Cc2ccccc2)c2cc(N3CCOCC3)c(F)cc12,-26%,22%,-10%,.,4%,?
CCN(CC)c1ccc2cc(-c3nc(-c4ccccc4)no3)c(=O)oc2c1,5.8µM*,10%,123%,.,-5%,?
CCOC(=O)CN1C(=O)CC(c2ccccc2)C1=O (stereo not given),?,19%,11%,11,.,?
CC(C)Oc1ccc(Cl)cc1Nc1nc(NCCO)nc(N2CCCC2)n1,.,-61%,?,.,.,.
Brc1ccccc1-c1nnc2sc(-c3ccc4c(c3)OCCO4)nn12,23µM*,-16%,-26%,?,5%,12µM*
CCN1C=CC2=C(C#N)C(N)C(C#N)(C#N)C(c3ccccc3C(F)(F)F)C2C1 (stereo not given),23µM*,-3%,13%,-8,0%,?
COc1ccc(N2CCN(c3cc(C)nc4ccc(OC)cc34)CC2)cc1,23µM*,-23%,?,-1,9%,15µM*
Cc1ccc(CNC(=O)C2(C)CCN2C(=O)Cc2ccc(C(C)(C)C)cc2)cc1 (stereo not given),18µM*,-39%,0%,-14,.,16µM*
Cc1ccc(S(=O)(=O)Nc2ccc(-c3csc(-c4ccccc4)n3)cc2)cc1,?,13µM*,?,-97*,5%,?
Cc1cc(O)c(C(c2ccc(F)cc2)N2CCCCC2)c(=O)n1Cc1ccco1 (stereo not given),-1%,-3%,3%,.,5%,-9%
Cc1ccc(-c2cc(C(F)F)n3ncc(C(=O)Nc4cn(C)nc4C)c3n2)cc1,?,-3%,-1%,-11,6%,-19%
CCOc1ccc(OCC)c(NC(=O)CN2CCN(c3cccc(C)c3C)CC2)c1,23µM*,7%,6%,11,.,16µM*
COc1ccc(CNC(=O)c2cc3c(=O)n4cccc(C)c4nc3n(CC3CCCO3)c2=N)cc1 (stereo not given),?,-1%,3%,20,4%,?
